PKA-R1A act: activators of PKA-R1A complex | AID 504707 | 0.083% of 340,000 active | activation, % at 11.4 µM | P00514+P68181 | PKA-R1A dissociation, Cy5-IP20 fluorescence polarization; scaled: DMSO 0%, 113 µM cGMP 100%;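 active means percent activation above the mean of all tested compounds plus 3 SD, cut at about 19% in these data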;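 further: higher means more PKAc released from R1A so a rise in polarization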
PKA-R2B activ: activates the human PKA-R2B holoenzyme complex. activation, % at 11.4 µM. P22694+P31323. 0.079% of 340,000 active. PKA-R2B holoenzyme dissociation, Cy5-IP20 fluorescence polarization; R2B truncated from residue 108, S112A mutant; 0% DMSO only, 100% 113 µM cGMP. AID 504700;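 active means activation above a cutoff set at the mean over all compounds plus 3 SD, cut at about 18% in these data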;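 further: higher means more holoenzyme dissociation and a rise in polarization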
Target sequence (P31323 whole entry, looked up, other chains not shown, the tested form may be a part): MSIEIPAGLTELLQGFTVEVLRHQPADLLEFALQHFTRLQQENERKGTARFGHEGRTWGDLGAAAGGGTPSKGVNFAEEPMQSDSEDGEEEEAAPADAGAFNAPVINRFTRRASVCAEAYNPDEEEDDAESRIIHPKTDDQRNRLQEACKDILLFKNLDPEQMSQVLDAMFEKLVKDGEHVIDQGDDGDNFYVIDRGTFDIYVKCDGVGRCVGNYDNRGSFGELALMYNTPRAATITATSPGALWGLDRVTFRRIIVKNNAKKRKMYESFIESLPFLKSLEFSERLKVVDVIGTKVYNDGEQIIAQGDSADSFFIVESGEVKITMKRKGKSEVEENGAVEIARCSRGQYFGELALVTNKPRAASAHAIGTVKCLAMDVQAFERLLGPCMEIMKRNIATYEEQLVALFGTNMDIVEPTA
MsrA act: activators of bovine methionine sulfoxide reductase A. purified bovine MsrA, absorbance read-out. activation, % at 10.6 µM. 0.3% of 360,000 active. AID 602163; in the data active means activation above about 7.5%
MsrA inh: inhibitors of bovine MsrA; purified bovine MsrA, absorbance read-out; inhibition, % at 15.5 µM; 0.75% of 360,000 active; AID 651718
MsrA conf: bovine MsrA inhibition, confirmed | shares compounds with MsrA inh | purified bovine MsrA, absorbance read-out | inhibition, % at 15.5 µM | 41% of 2,300 active | AID 651822;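 further: coupled to thioredoxin reductase with NADPH and selenocystamine and DMSO as substrate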
Large screens that a line does not name were inactive (follow-up assays come after a bar, where shown). Hits are enriched below; roughly 1.1% of the tested compounds scored in any of these assays. Unless noted, no stated cut-off is given here; in the data, active means inhibition above about 4.5%; inactive means the rest.

COc1cc(/C=N/NC(=S)Nc2cccc(C(=O)O)c2)ccc1O	MsrA inh 5.1 | MsrA conf 5.6
COc1ccc(-c2cnnc(N/N=C/c3ccc(O)c(OC)c3)n2)cc1	MsrA inh 6.4 | MsrA conf 6.6
O=c1[nH]ncc(N/N=C\c2cccs2)c1Cl	MsrA inh 9.1 | MsrA conf 6.2
COc1ccccc1Cc1c(-c2ccc(C)cc2)nc2ccc(C)cn12	none (no result: PKA-R1A act, PKA-R2B activ, MsrA act)
CC1(C)CCCN(C(=O)c2coc(=O)c(Br)c2)C1	MsrA inh 4.9 | MsrA conf inactive
COc1ccc(C2(c3ccc(OC)cc3)NC(=O)N(CC(=O)NC3(C#N)CCCCC3)C2=O)cc1	none
CCOc1ccc(N(CC(=O)N/N=C(\C)c2cccc(NC(C)=O)c2)S(=O)(=O)c2ccccc2)cc1	none
COc1ccccc1/C=N\Nc1cn[nH]c(=O)c1Cl	MsrA inh 5.8 | MsrA conf 4.7
CCOc1ccccc1/C=N\Nc1cnn(Cc2ccccc2)c(=O)c1Cl	none
O=C(O)c1cccc(-c2ccc(/C=N/Nc3nn[nH]n3)o2)c1	MsrA inh 5.9 | MsrA conf 4.6
COc1ccc(-c2cc(C(=O)N/N=C/c3ccc4c(c3)OCO4)c3ccccc3n2)c(OC)c1	MsrA inh 5.8 | MsrA conf inactive
COc1ccc(C2CC(=O)C(c3ccc(C#N)cc3)=CN2Cc2ccccc2)cc1 (stereo unspecified)	none (no result: PKA-R1A act, PKA-R2B activ, MsrA act)
Nc1[nH]c(C(=O)c2ccc(Br)cc2)c(-c2ccc3ccccc3c2)c1C(=O)NCCc1c[nH]c2ccccc12	none (no result: PKA-R1A act, PKA-R2B activ, MsrA act)
CCCc1c(Cc2cccc(F)c2)ncn1CCc1ccccc1OC	none (no result: PKA-R1A act, PKA-R2B activ, MsrA act)
O=C(c1ccccc1Cl)N1CCSCCS1(=O)=O	none (no result: PKA-R1A act, PKA-R2B activ, MsrA act)
O=c1cc(-c2ccco2)oc2ccccc12	none
CCOC(=O)[C@@H]1[C@H]2COc3ccccc3[C@H]2N2C(=O)N(c3cccc(C)c3)C(=O)[C@]12C	none
Cc1c(C(=O)N(C)C)sc2nc(-c3ccccn3)[nH]c(=O)c12	MsrA inh 5.8 | MsrA conf inactive
CC1(C)CC(N2CCN(c3ccccc3)CC2)=CC(=[N+]2CCCC2)C1	MsrA inh 5.5 | MsrA conf 5.0
O=C(NCc1ccccc1)c1ccc(Oc2ccc(C(=O)NCc3ccccc3)cc2)cc1	none
CCC(C)NC(=O)c1cc2cc3ccc(OC)cc3nc2o1 (stereo unspecified)	MsrA inh 5.0 | MsrA conf inactive
COc1ccc(-c2cc(=O)c3cccc(CC(=O)O)c3o2)cc1	MsrA inh 5.0 (no result: PKA-R1A act, PKA-R2B activ, MsrA act) | MsrA conf 4.6
Nc1ccc(C(=O)C(=O)c2ccc(N)cc2)cc1	MsrA inh 7.5 | MsrA conf 6.8
CCn1cc(/C=C(\NC(=O)c2ccc(OC)c(OC)c2)C(=O)NCCCO)c2ccccc21	MsrA inh 5.8 | MsrA conf inactive
COc1cc(/C(C)=N/NC(=O)c2ccc(CSc3nncn3C)cc2)cc(OC)c1OC	none
COc1cc(/C=N/NC(=O)c2cc(C3CC3)[nH]n2)ccc1O	MsrA inh 5.2 | MsrA conf inactive
COc1cc(/C=N/N=C2/C(=O)Nc3ccccc32)ccc1O	MsrA inh 4.9 | MsrA conf inactive
O=S(=O)(CCN(CCS(=O)(=O)C(F)(F)F)CC1CCCO1)C(F)(F)F (stereo unspecified)	none
O=C(CCCN1C(=O)c2cccc3cccc(c23)C1=O)N1CCN(c2ccccc2)CC1	none
N#C/C(=C(/O)c1cc2ccccc2o1)c1nc2ccccc2s1	none
O=[N+]([O-])c1ccc(Nc2ccccc2O)c([N+](=O)[O-])c1	MsrA inh 5.7 | MsrA conf 7.2
CC1(C)Cc2nc(N3CCCC3)c(C#N)cc2CO1	MsrA inh 8.7 | MsrA conf 5.4
N#C/C(=C/Nc1ccccc1)c1ccsc1	MsrA inh 4.8 | MsrA conf inactive
CCCc1nnc(NC(=O)c2ccncc2)s1	none
Cc1ccc2nc(C)c(C(=O)N/N=C/c3cccs3)n2c1	none
CCOC(=O)c1cc2ccc3ccccc3c2oc1=O	MsrA inh 15.1 | MsrA conf 10.3
C[C@H]1CN(C(=O)OC(C)(C)C)CCN1c1ccc(N2CCS(=O)(=O)CC2)c(C#N)c1	none (no result: PKA-R1A act, PKA-R2B activ, MsrA act)
CCN1CCc2c(C#N)c(N3CCCCC3)nc(N3CCOCC3)c2C1	MsrA inh 4.8 | MsrA conf inactive
CCS(=O)(=O)c1nn2c(N)c(/C=C3/C=CC(=O)C(OC)=C3)c(=O)nc2s1	MsrA inh 4.7 | MsrA conf inactive
Cc1c(C#N)c(N=CN(C)C)c(C(=O)c2ccc(Br)cc2)n1-c1ccccc1	none
CCOC(=O)c1ccc(-c2ccc(N3C(c4cccc(OC)c4)=Cc4ccc(F)cc4C3CC(C)=O)cc2)cc1F (stereo unspecified)	none (no result: PKA-R1A act, PKA-R2B activ)
COc1cc(/C=N/Nc2ccc(C(=O)O)cc2)ccc1O	MsrA inh 7.1 | MsrA conf 5.1
[O-][N+]1=c2ccc(Nc3ccccc3)cc2=NC12CCCCC2	MsrA inh 11 | MsrA conf 8.6
Cc1cc(O)cc(=O)n1-c1cc(F)c(F)c(F)c1	none (no result: PKA-R1A act, PKA-R2B activ, MsrA act)
Cc1nc2ccccc2c(=O)n1/N=C/c1cccs1	none
Cc1[nH]c(C(=O)N/N=C/c2ccc(C(=O)O)cc2)c(C)c1C(=O)N/N=C/c1ccc(C(=O)O)cc1	MsrA inh 9.9 | MsrA conf 9.4
Cc1ccc(N/N=C/c2c(C)c(C#N)c(=O)n(C)c2O)cc1C	MsrA inh 5.9 | MsrA conf 6.6
CN(C)S(=O)(=O)n1cc(/C=C(\NC(=O)c2ccccc2)C(=O)NCCCN2CCOCC2)c2ccccc21	none
COc1ccc(C(=O)NCC2CCN(C(=O)C(=O)c3cc4ccccc4o3)CC2)c(OC)c1	none (no result: PKA-R1A act, PKA-R2B activ, MsrA act)
CCOC(=O)C(C(=O)OCC)C(C)(C)/C(C)=N\Nc1ccc([N+](=O)[O-])cc1[N+](=O)[O-]	none
Nc1nc2c(ncn2[C@@H]2O[C@H](C(=O)N[C@H](Cc3ccccc3)C(=O)NC3CCCCC3)[C@@H](O)[C@H]2O)c(=O)[nH]1	none (no result: PKA-R1A act, PKA-R2B activ, MsrA act)
Cc1cc(NN)nc(NS(=O)(=O)c2ccccc2)n1	none (no result: PKA-R1A act, PKA-R2B activ)
Oc1ccccc1C=NC(N=Cc1ccccc1O)c1ccccc1O (stereo unspecified)	none (no result: PKA-R1A act, PKA-R2B activ, MsrA act)
COC(=O)C1=C(C)N(C)C(=NCC2CC2)NC1c1cccc(Cl)c1 (stereo unspecified)	none (no result: PKA-R1A act, PKA-R2B activ, MsrA act)
COc1ccc(/C=N/NC(=S)Nc2ccccc2)cc1	MsrA inh 4.9 | MsrA conf inactive
NC(=O)c1ncn([C@@H]2O[C@H](C(=O)N3CCCN(Cc4ccccc4F)CC3)[C@@H](O)[C@H]2O)n1	none (no result: PKA-R1A act, PKA-R2B activ, MsrA act)
COc1ccc(-c2cc(=O)c3ccccc3o2)cc1	none
CCC1SC2=NC(C)=C(C(=O)OC)C(c3ccc(C(=O)OC)cc3)N2C1=O (stereo unspecified)	none
COc1ccc(/C=N/Nc2nn3cnnc3c3ccccc23)cc1	MsrA inh 5.1 | MsrA conf inactive
COc1cc(/C=N/NC(=O)c2cc(-c3ccccc3)nc3ccccc23)ccc1O	MsrA inh 5.0 | MsrA conf inactive
Cc1ccccc1S(=O)(=O)N(C)C[C@H]1OCc2cnnn2CCCC(=O)N([C@H](C)CO)C[C@@H]1C	none (no result: PKA-R1A act, PKA-R2B activ, MsrA act)
NC(=O)c1ccccc1OCC(=O)Nc1ccc(Cl)c(Cl)c1	none
CCNC(=S)N/N=C/c1ccc(-c2ccccc2)o1	none
